Experimental data reported in PubChem BioAssay (NCATS).
Inconclusive results are not listed. Calls of active or inactive are those of the source. Unless noted, calls follow the shape of the dose curve; as a rule, active = well fitted curve in either direction with a large enough effect (not every such curve was filed as active); inconclusive = small, poorly fitted or top-dose-only effect, or another doubt; inactive = flat fitted curve, though single readings scatter.

Experiments:
[1] = biological target: Lysosomal acid glucosylceramidase (Homo sapiens) (UniProt P04062); experiment: Glucocerebrosidase-p2 (AID 348; in the data active = potency below about 10 µM; also: potency is read from the fitted curve at half-maximal effect); conditions: purified GBA, blue fluorogenic substrate, 40 min
Summary of the method: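 Compounds titrated from 0.6 nM upwards against 0.2 nM enzyme in pH 5.9 citric acid/KH2PO4, taurocholate, tween-20; blue fluorogenic substrate 80 uM, 40 min room temperature, stopped and read Ex 365/Em 440 for AC50.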

[2] = AP1 Signaling Pathway (AID 357); conditions: ME-180 AP-1-bla reporter, EGF-induced, beta-lactamase ratio, 5 h; at 7.69 µM (top of the series) unless noted;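 also: ME-180 reporter cells stimulated with EGF at its EC50 level; % is scaled to controls: 0 for no effect and ±100 for the full control effect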
Summary of the method: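 First, ME-180 AP-1-bla cells were cultured overnight at 37 °C in low-serum Opti-MEM. Next, titrated compounds with EC50 EGF were incubated 5 hours. Finally, CCF4 was added for 2.5 hours and the 460/530 nm ratio recorded.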

[3] = biological target: Cytochrome P450 1A2 (Homo sapiens) (UniProt P05177); experiment: p450-cyp1a2 (AID 410; calls by dose curve; also: potency is read from the fitted curve at half-maximal effect;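 as to activity change, negative = inhibition: -100% = full effect of reference inhibitor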); conditions: recombinant CYP1A2, luciferin-ME demethylation, luminescence; series mostly up to 11.4 µM
Summary of the method: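 20nM CYP1A2 with 100uM Luciferin-ME (at Km) in 100mM KPO4; compound preincubated 10 min, NADPH regeneration added, 60 min at room temperature. Luciferin quantified by luminescence after detection reagent; normalized to 57 uM furafylline.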

[4] = NFAT Signaling Pathway (AID 444); conditions: Jurkat NFAT-bla M1, carbachol, beta-lactamase ratio, 5 h; at 7.69 µM (top of the series) unless noted;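 also: carbachol stimulus at about its EC50 of 1 µM final; % is scaled to controls: 0 for no effect and ±100 for the full control effect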
Summary of the method: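 Jurkat cells with NFAT-driven β-lactamase reporter and co-expressed M1 receptor, stimulated with carbachol (final 1 uM, ~EC50), compound titration, 5 h at 37 °C. CCF4 loaded 1 h at RT; 460/530 nm ratio gave %activity and AC50.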

[5] = Stat Signaling Pathway (AID 446); conditions: ME-180 SIE beta-lactamase reporter, IL-6 stimulated, 5 h; at 7.69 µM (top of the series) unless noted;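 also: ME-180 cervical cancer cells given 40 pM IL-6 alongside compound; SIE-controlled beta-lactamase reporter measured as 460/530 nm FRET emission ratio; % is scaled to controls: 0 for no effect and ±100 for the full control effect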
Summary of the method: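 ME-180 cells carrying a SIE-driven beta-lactamase reporter are stimulated with 40 pM IL-6 for 5 h at 37C in the presence of compound. The 460/530 nm FRET substrate ratio is read after 2.5 h at RT. Data are normalised to 300 pM IL-6 and to 125 nM JAK inhibitor controls.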

[6] = biological target: Glucocorticoid receptor (Homo sapiens) (UniProt P04150); experiment: GR-GFP Redistribution (AID 450;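 active = compounds whose dose series gives a full or clear partial fitted curve of increased nuclear translocation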; also: potency is read from the fitted curve at half-maximal effect); conditions: U2OS GR-GFP nuclear translocation, laser cytometry, 2 h
[7] = biological target: Glucocorticoid receptor (Homo sapiens) (UniProt P04150); experiment: GR-EFC Redistribution (AID 451; calls by dose curve; also: potency is read from the fitted curve at half-maximal effect); conditions: CHO-K1 GR-EFC translocation, beta-gal luminescence, 2 h
Summary of the method: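 CHO-K1 cells expressing nuclear EA and GR-ED fragments of b-gal; compounds titrated up to 46 uM final, 2 h at 37 C. GR nuclear translocation read as complemented b-gal luminescence after 1 h RT detection.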

[8] = biological target: Mitogen-activated protein kinase 10 (Mus musculus) (UniProt Q61831); experiment: JNK3 AlphaScreen Assay (AID 530); conditions: JNK3 lysate, c-Jun phosphorylation; series mostly up to 11.4 µM;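 also: kinase came from lysate of stimulated human HepG2 cells; signal reports phosphorylation of biotinylated GST-cJun 1-79 at Ser73 with 10 µM ATP; % is scaled to controls: 0 for no effect and ±100 for the full control effect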
Summary of the method: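 Pre-activated (IL-1β/TNFα) JNK3 in HepG2 lysates phosphorylates biotin-GST-cJun(1-79), 10 uM ATP; anti-phospho-cJun(Ser73) AlphaScreen read at room temperature, pH 7.6 Tris buffer. Compounds pre-incubated 15 min as titrations.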

[9] = biological target: 3',5'-cyclic-AMP phosphodiesterase 4B (Homo sapiens) (UniProt Q07343); experiment: qHTS Assay for Inhibitors of PDE-IV (AID 607; active = well fitted activation curve with a large enough effect in the main read-out, with a control signal flat, not every such curve was filed as active; also: % of control where 0% means no effect); conditions: HEK293 ACTOne CNG channel cells, membrane potential fluorescence; series mostly up to 22.9 µM
Summary of the method: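 HEK293 ACTOne cells with CNG channel (1000/well), endogenous PDE4; membrane potential dye, compounds up to 22.9 uM final. Fluorescence Ex 535/Em 590; RO 20-1724 (100 uM final) as reference.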

Sequence of Cytochrome P450 1A2 (Homo sapiens) (P05177 whole entry, looked up): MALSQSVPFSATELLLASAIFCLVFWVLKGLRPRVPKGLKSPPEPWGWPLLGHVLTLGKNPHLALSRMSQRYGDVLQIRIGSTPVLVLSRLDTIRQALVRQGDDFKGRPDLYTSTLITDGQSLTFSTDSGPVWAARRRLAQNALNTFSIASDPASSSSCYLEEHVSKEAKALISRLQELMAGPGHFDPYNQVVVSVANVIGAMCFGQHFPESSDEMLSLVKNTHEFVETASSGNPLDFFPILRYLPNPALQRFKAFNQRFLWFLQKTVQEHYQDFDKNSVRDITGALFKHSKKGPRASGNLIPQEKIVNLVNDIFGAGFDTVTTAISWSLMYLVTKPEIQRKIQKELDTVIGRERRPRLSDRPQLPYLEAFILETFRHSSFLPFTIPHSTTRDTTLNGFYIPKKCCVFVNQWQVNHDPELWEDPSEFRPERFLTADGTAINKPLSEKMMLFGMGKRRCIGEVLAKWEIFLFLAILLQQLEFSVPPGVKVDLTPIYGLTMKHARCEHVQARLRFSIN
Sequence of Glucocorticoid receptor (Homo sapiens) (P04150 whole entry, looked up, the tested form may be a part): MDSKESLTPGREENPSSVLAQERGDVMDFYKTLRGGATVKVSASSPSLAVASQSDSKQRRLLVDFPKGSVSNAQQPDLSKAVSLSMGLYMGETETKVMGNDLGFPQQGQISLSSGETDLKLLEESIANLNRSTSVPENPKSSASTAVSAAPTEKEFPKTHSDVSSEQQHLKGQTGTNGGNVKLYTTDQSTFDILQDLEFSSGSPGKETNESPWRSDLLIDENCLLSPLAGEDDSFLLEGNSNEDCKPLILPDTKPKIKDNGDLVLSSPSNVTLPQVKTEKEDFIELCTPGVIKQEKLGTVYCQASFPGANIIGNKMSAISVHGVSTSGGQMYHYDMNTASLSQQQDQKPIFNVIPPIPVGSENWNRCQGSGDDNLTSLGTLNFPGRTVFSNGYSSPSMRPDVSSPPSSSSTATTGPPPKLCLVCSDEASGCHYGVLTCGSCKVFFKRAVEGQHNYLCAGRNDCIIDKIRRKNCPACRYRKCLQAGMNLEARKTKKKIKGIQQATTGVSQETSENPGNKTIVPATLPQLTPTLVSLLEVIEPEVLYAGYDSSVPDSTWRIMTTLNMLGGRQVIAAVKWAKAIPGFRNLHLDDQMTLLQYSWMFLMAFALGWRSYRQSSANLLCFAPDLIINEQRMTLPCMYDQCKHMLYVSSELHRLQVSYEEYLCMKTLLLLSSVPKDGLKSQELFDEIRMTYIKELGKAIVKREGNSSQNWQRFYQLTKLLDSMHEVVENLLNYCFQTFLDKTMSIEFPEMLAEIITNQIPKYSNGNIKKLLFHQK
Sequence of 3',5'-cyclic-AMP phosphodiesterase 4B (Homo sapiens) (Q07343 whole entry, looked up): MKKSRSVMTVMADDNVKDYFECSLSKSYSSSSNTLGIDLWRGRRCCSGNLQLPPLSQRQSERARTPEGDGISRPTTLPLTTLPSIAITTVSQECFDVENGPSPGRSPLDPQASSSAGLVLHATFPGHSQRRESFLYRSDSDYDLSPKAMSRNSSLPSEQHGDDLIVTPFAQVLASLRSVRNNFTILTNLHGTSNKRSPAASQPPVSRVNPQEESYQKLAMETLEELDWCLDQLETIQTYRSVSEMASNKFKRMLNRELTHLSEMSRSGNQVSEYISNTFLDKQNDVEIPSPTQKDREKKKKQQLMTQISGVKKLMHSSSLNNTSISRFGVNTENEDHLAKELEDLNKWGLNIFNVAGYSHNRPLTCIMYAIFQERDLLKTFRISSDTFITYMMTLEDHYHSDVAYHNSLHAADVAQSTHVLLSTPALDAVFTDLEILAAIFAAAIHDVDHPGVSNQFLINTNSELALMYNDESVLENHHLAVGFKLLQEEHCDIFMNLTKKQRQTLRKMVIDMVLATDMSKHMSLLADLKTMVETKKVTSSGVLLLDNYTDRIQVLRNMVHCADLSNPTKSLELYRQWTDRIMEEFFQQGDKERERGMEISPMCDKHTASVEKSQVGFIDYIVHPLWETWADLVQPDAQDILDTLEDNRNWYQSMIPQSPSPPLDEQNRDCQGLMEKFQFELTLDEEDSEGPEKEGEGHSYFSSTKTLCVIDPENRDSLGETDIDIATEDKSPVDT
Sequence of Lysosomal acid glucosylceramidase (Homo sapiens) (P04062 whole entry, looked up): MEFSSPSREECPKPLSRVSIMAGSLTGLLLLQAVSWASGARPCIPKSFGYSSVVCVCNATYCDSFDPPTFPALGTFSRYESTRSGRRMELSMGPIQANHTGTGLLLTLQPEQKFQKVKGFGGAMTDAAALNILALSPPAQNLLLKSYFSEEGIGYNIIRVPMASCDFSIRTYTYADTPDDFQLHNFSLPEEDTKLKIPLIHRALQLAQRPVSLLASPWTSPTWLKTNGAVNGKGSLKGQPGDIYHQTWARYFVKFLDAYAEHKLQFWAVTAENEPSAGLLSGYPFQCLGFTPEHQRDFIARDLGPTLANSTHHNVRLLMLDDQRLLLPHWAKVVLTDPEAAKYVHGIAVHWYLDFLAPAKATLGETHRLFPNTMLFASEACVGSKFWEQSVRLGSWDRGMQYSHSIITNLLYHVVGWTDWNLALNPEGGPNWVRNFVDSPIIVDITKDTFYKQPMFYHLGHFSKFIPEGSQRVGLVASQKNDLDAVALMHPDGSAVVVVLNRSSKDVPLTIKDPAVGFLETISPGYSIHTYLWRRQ

O=[N+]([O-])c1ccccc1N=Nc1c(O)[nH]c2ccc(S(=O)(=O)O)cc12
active: Potency [3] 1 µM
inactive: Potency [1] > 11.4 µM | activity change, negative = inhibition [2] -1.77% | activity change, negative = inhibition [4] 11% | activity, negative = inhibition [5] -1.49% | Potency [6] > 46 µM | Potency [7] > 9.22 µM | Potency [8] | Potency [9]

NCCNC(=S)S
inactive: activity change, negative = inhibition [2] 3.85% | activity change, negative = inhibition [3] -13.2% [at 2.29 µM] | activity change, negative = inhibition [4] -0.808% | activity, negative = inhibition [5] -0.434% | Potency [6] > 46 µM | Potency [7] > 9.22 µM | Potency [8] | Potency [9]
active: Potency [1] 9.83 µM

c1cc(NNc2cccc(-c3nn[nH]n3)c2)cc(-c2nn[nH]n2)c1
inactive: Potency [1] > 11.4 µM | activity change, negative = inhibition [2] 5.72% | activity change, negative = inhibition [3] -15.5% [at 2.29 µM] | activity change, negative = inhibition [4] 2.46% | activity, negative = inhibition [5] 2.5% | Potency [6] > 46 µM | Potency [7] > 9.22 µM | Potency [8] | Potency [9]

NCCSS(=O)(=O)CCN
inactive: Potency [1] > 11.4 µM | activity change, negative = inhibition [2] 7.23% | activity change, negative = inhibition [3] -17.1% [at 2.29 µM] | activity change, negative = inhibition [4] 7.63% | activity, negative = inhibition [5] -25% | Potency [6] > 46 µM | Potency [7] > 9.22 µM | Potency [8] | Potency [9]

O=C(O)c1ccc(Nc2ccnc3cc(Cl)ccc23)cc1O
inactive: Potency [1] > 11.4 µM | activity change, negative = inhibition [2] -7.31% | activity change, negative = inhibition [4] 11.5% | activity, negative = inhibition [5] -9.48% | Potency [6] > 46 µM | Potency [7] > 9.22 µM | Potency [8] | Potency [9]
active: Potency [3] 3.98 µM

CN(C)CCCn1cnc2cc(Cl)c(Cl)cc21
inactive: Potency [1] > 11.4 µM | activity change, negative = inhibition [2] 1.9% | activity change, negative = inhibition [3] -20% [at 2.29 µM] | activity change, negative = inhibition [4] -23.5% | activity, negative = inhibition [5] 11.7% | Potency [6] > 46 µM | Potency [7] > 9.22 µM | Potency [8] | Potency [9]

O=[N+]([O-])c1ccc2c(c1)Cc1cc(N=Cc3ccc4c(c3)OCO4)ccc1-2
active: Potency [3] 0.794 µM
inactive: Potency [1] > 11.4 µM | activity change, negative = inhibition [2] -3.82% | activity change, negative = inhibition [4] -8.54% | activity, negative = inhibition [5] -4.51% | Potency [6] > 46 µM | Potency [7] > 9.22 µM | Potency [8] | Potency [9]

C[C@@H](CNC(N)=O)NC(N)=O
inactive: Potency [1] > 11.4 µM | activity change, negative = inhibition [2] 4.39% | Potency [3] | activity change, negative = inhibition [4] 12.2% | activity, negative = inhibition [5] 5.82% | Potency [6] > 46 µM | Potency [7] > 9.22 µM | Potency [8] | Potency [9]

Cc1cc(Cc2cc(C)c(N)cc2N)c(N)cc1N
inactive: Potency [1] > 11.4 µM | activity change, negative = inhibition [2] -4.79% | activity change, negative = inhibition [4] -1.81% | activity, negative = inhibition [5] 1.49% | Potency [6] > 46 µM | Potency [7] > 9.22 µM | Potency [8] | Potency [9]
active: Potency [3] 2 µM

O=C(O)CCC(=O)c1ccc2sc3ccccc3c2c1
inactive: Potency [1] > 11.4 µM | activity change, negative = inhibition [2] 3.02% | activity change, negative = inhibition [4] 7.45% | activity, negative = inhibition [5] -12.2% | Potency [6] > 46 µM | Potency [7] > 9.22 µM | Potency [8] | Potency [9]
active: Potency [3] 3.98 µM

S=C(S)NCCN1CCNCC1
inactive: Potency [1] > 11.4 µM | activity change, negative = inhibition [2] -1.68% | Potency [3] | activity change, negative = inhibition [4] -3.23% | activity, negative = inhibition [5] -9.45% | Potency [6] > 46 µM | Potency [7] > 9.22 µM | Potency [8] | Potency [9]

CC1(CCC(=O)OC2CCCCC2)OCCO1
inactive: Potency [1] > 11.4 µM | activity change, negative = inhibition [2] 4.96% | Potency [3] | activity change, negative = inhibition [4] 19.8% | activity, negative = inhibition [5] 4.55% | Potency [6] > 46 µM | Potency [7] > 9.22 µM | Potency [8] | Potency [9]

O[C@H](COc1ccccc1)CN1CCCCC1
inactive: Potency [1] > 11.4 µM | activity change, negative = inhibition [2] -1.24% | Potency [3] | activity change, negative = inhibition [4] 2.42% | activity, negative = inhibition [5] 10.3% | Potency [6] > 46 µM | Potency [7] > 9.22 µM | Potency [8] | Potency [9]

C/C(=N\NC(N)=S)c1ccc[nH]1
inactive: Potency [1] > 11.4 µM | activity change, negative = inhibition [2] 0.43% | activity change, negative = inhibition [4] 12% | activity, negative = inhibition [5] -24.4% | Potency [6] > 46 µM | Potency [7] > 9.22 µM | Potency [8] | Potency [9]
active: Potency [3] 3.16 µM

NC(N)=N/N=C\c1ccc(O)c(C(=O)O)c1
inactive: Potency [1] > 11.4 µM | activity change, negative = inhibition [2] 12.8% | activity change, negative = inhibition [3] -11.9% [at 2.29 µM] | activity change, negative = inhibition [4] 14.8% | activity, negative = inhibition [5] -1.78% | Potency [6] > 46 µM | Potency [7] > 9.22 µM | Potency [8] | Potency [9]
